According to the supplement of paper PMC4466140:

What was measured:
Experiment in all cases: SPOT peptide array binding signal intensity (averaged, normalized) (arbitrary units (background-subtracted, floor 0; scale differs between SH3 domains)); higher = stronger binding of the SH3 domain to the peptide
[1] = target: AgAbp1
In short: (§1)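 SH3 domains from four yeast species were expressed as GST fusions in E. coli BL21(DE3) and purified on glutathione Sepharose. Each was incubated at 10 μg/ml overnight at 4°C in TBS-based blocking buffer on cellulose membranes bearing synthetic 15-mer peptides, in which serines replaced cysteines. Bound protein was detected with anti-GST antibody, an HRP anti-mouse secondary and luminol, then imaged and quantified with Genespotter. The binding signal is the normalized, background-subtracted spot intensity averaged over replicates, in arbitrary units that are not the same from one domain to another.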

[2] = target: AgBbc1
In short: as §1

[3] = target: AgBem1-D1
In short: as §1

[4] = target: AgBzz1-D1
In short: as §1

[5] = target: AgBzz1-D2
In short: as §1

[6] = target: AgCyk3
In short: as §1

[7] = target: AgFus1
In short: as §1

[8] = target: AgHof1
In short: as §1

[9] = target: AgHse1
In short: as §1

[10] = target: AgLsb1
In short: as §1

[11] = target: AgLsb4
In short: as §1

[12] = target: AgMyo5
In short: as §1

[13] = target: AgNbp2
In short: as §1

[14] = target: AgRvs167
In short: as §1

[15] = target: AgSho1
In short: as §1

[16] = target: AgSla1-D1-D2
In short: as §1

[17] = target: AgSla1-D3
In short: as §1

[18] = target: CaAbp1-D1
In short: as §1

[19] = target: CaAbp1-D2
In short: as §1

[20] = target: CaBbc1
In short: as §1

[21] = target: CaBem1-D1
In short: as §1

[22] = target: CaBzz1-D1
In short: as §1

[23] = target: CaBzz1-D2
In short: as §1

[24] = target: CaCyk3
In short: as §1

[25] = target: CaFus1
In short: as §1

[26] = target: CaHof1
In short: as §1

[27] = target: CaHse1
In short: as §1

[28] = target: CaLsb1
In short: as §1

[29] = target: CaLsb4
In short: as §1

[30] = target: CaMyo5
In short: as §1

[31] = target: CaNbp2
In short: as §1

[32] = target: CaRvs167
In short: as §1

[33] = target: CaRvs167-3
In short: as §1

[34] = target: CaSho1
In short: as §1

[35] = target: CaSla1-D1-D2
In short: as §1

[36] = target: CaSla1-D3
In short: as §1

[37] = target: ScAbp1
In short: as §1

[38] = target: ScBbc1
In short: as §1

[39] = target: ScBem1-D1
In short: as §1

[40] = target: ScBzz1-D1
In short: as §1

[41] = target: ScBzz1-D2
In short: as §1

[42] = target: ScCyk3
In short: as §1

[43] = target: ScFus1
In short: as §1

[44] = target: ScHof1
In short: as §1

[45] = target: ScHse1
In short: as §1

[46] = target: ScLsb1
In short: as §1

[47] = target: ScLsb2
In short: as §1

[48] = target: ScLsb3
In short: as §1

[49] = target: ScLsb4
In short: as §1

[50] = target: ScMyo3
In short: as §1

[51] = target: ScMyo5
In short: as §1

[52] = target: ScNbp2
In short: as §1

[53] = target: ScPex13
In short: as §1

[54] = target: ScRvs167
In short: as §1

[55] = target: ScSho1
In short: as §1

[56] = target: ScSla1-D1-D2
In short: as §1

[57] = target: ScSla1-D3
In short: as §1

[58] = target: SpAbp1-D1
In short: as §1

[59] = target: SpBbc1
In short: as §1

[60] = target: SpBzz1-D1
In short: as §1

[61] = target: SpBzz1-D2
In short: as §1

[62] = target: SpCyk3
In short: as §1

[63] = target: SpHof1
In short: as §1

[64] = target: SpHof1-2
In short: as §1

[65] = target: SpHof1-3
In short: as §1

[66] = target: SpHse1
In short: as §1

[67] = target: SpLsb1
In short: as §1

[68] = target: SpLsb4
In short: as §1

[69] = target: SpMyo1
In short: as §1

[70] = target: SpNbp2
In short: as §1

[71] = target: SpPex13
In short: as §1

[72] = target: SpRvs167
In short: as §1

[73] = target: SpSla1-D1-D2
In short: as §1

[74] = target: SpSla1-D3
In short: as §1

TEVPIPRRPPPPQAA
SPOT peptide array binding signal intensity [1]: ≤ 0 | SPOT peptide array binding signal intensity [2]: 130 | SPOT peptide array binding signal intensity [3]: ≤ 0 | SPOT peptide array binding signal intensity [4]: 8 | SPOT peptide array binding signal intensity [5]: 7.5 | SPOT peptide array binding signal intensity [6]: ≤ 0 | SPOT peptide array binding signal intensity [7]: ≤ 0 | SPOT peptide array binding signal intensity [8]: ≤ 0 | SPOT peptide array binding signal intensity [9]: ≤ 0 | SPOT peptide array binding signal intensity [10]: ≤ 0 | SPOT peptide array binding signal intensity [11]: 23.5 | SPOT peptide array binding signal intensity [12]: 938 | SPOT peptide array binding signal intensity [13]: ≤ 0 | SPOT peptide array binding signal intensity [14]: 2.33 | SPOT peptide array binding signal intensity [15]: ≤ 0 | SPOT peptide array binding signal intensity [16]: ≤ 0 | SPOT peptide array binding signal intensity [17]: 1 | SPOT peptide array binding signal intensity [18]: ≤ 0 | SPOT peptide array binding signal intensity [19]: ≤ 0 | SPOT peptide array binding signal intensity [20]: 768 | SPOT peptide array binding signal intensity [21]: ≤ 0 | SPOT peptide array binding signal intensity [22]: 32 | SPOT peptide array binding signal intensity [23]: ≤ 0 | SPOT peptide array binding signal intensity [24]: 20 | SPOT peptide array binding signal intensity [25]: ≤ 0 | SPOT peptide array binding signal intensity [26]: 1 | SPOT peptide array binding signal intensity [27]: ≤ 0 | SPOT peptide array binding signal intensity [28]: 0.5 | SPOT peptide array binding signal intensity [29]: 210 | SPOT peptide array binding signal intensity [30]: 1 | SPOT peptide array binding signal intensity [31]: 204 | SPOT peptide array binding signal intensity [32]: ≤ 0 | SPOT peptide array binding signal intensity [33]: 2.75 | SPOT peptide array binding signal intensity [34]: ≤ 0 | SPOT peptide array binding signal intensity [35]: ≤ 0 | SPOT peptide array binding signal intensity [36]: 0.5 | SPOT peptide array binding signal intensity [37]: ≤ 0 | SPOT peptide array binding signal intensity [38]: ≤ 0 | SPOT peptide array binding signal intensity [39]: ≤ 0 | SPOT peptide array binding signal intensity [40]: 14 | SPOT peptide array binding signal intensity [41]: 12 | SPOT peptide array binding signal intensity [42]: ≤ 0 | SPOT peptide array binding signal intensity [43]: 1 | SPOT peptide array binding signal intensity [44]: ≤ 0 | SPOT peptide array binding signal intensity [45]: ≤ 0 | SPOT peptide array binding signal intensity [46]: 5 | SPOT peptide array binding signal intensity [47]: ≤ 0 | SPOT peptide array binding signal intensity [48]: 118 | SPOT peptide array binding signal intensity [49]: 2 | SPOT peptide array binding signal intensity [50]: 1370 | SPOT peptide array binding signal intensity [51]: 569 | SPOT peptide array binding signal intensity [52]: 12 | SPOT peptide array binding signal intensity [53]: ≤ 0 | SPOT peptide array binding signal intensity [54]: 1.83 | SPOT peptide array binding signal intensity [55]: ≤ 0 | SPOT peptide array binding signal intensity [56]: ≤ 0 | SPOT peptide array binding signal intensity [57]: ≤ 0 | SPOT peptide array binding signal intensity [58]: ≤ 0 | SPOT peptide array binding signal intensity [59]: 1.25 | SPOT peptide array binding signal intensity [60]: 37 | SPOT peptide array binding signal intensity [61]: 0.25 | SPOT peptide array binding signal intensity [62]: ≤ 0 | SPOT peptide array binding signal intensity [63]: ≤ 0 | SPOT peptide array binding signal intensity [64]: ≤ 0 | SPOT peptide array binding signal intensity [65]: ≤ 0 | SPOT peptide array binding signal intensity [66]: 8 | SPOT peptide array binding signal intensity [67]: 1 | SPOT peptide array binding signal intensity [68]: 90.5 | SPOT peptide array binding signal intensity [69]: 1920 | SPOT peptide array binding signal intensity [70]: 1 | SPOT peptide array binding signal intensity [71]: ≤ 0 | SPOT peptide array binding signal intensity [72]: ≤ 0 | SPOT peptide array binding signal intensity [73]: ≤ 0 | SPOT peptide array binding signal intensity [74]: 1
